Screening data as filed in PubChem.
LDHA block: LDHA (human) enzyme inhibition. P00338. purified LDHA, NADH/diaphorase-resazurin fluorescence; stronger effect = lower value. activity change, % (values are at about 110 or 230 µM). 480,000 compounds, 0.15% hits; in the data active = activity change below about -30%; inconclusive = mostly about -25% to -30%;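 note: plate controls were DMSO wells for no effect and wells without enzyme for full effect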
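Resorufin fluorescence (ex540/em590), read at 0 and 20 min after diaphorase/resazurin addition, reports the NADH left after a 5 min room-temperature reaction of 2 nM human LDH5 with 0.06 mM NADH and 0.2 mM pyruvate.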
Gal4-VP16 FLuc: counter-screen for ROR gamma inhibitors: Gal4-VP16 reporter | AID 2546 | Drosophila S2 Gal4-VP16 UAS-luciferase, luminescence, 20 h | Potency, µM (highest dose often 53.6 µM), for the others: top-dose activity, negative = inhibition, hits mostly inhibitors | 310,000 compounds, 3.5% hits;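 note: Gal4-VP16 expression switched on by copper sulfate through the metallothionein promoter; potency is the fitted concentration of half-maximal effect; nearly all actives have a fitted effect of over 50% in size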
IL1B secr inh: inhibitors of inflammasome signaling (IL-1 beta secretion). THP-1 LPS/ATP IL-1B secretion, AlphaLISA, 16 h; stronger effect = lower value. activity change, % at 57.5 µM. 360,000 compounds, 4.7% hits; in the data active = activity change below about -50%; inconclusive = mostly about -30% to -49%
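Secreted IL-1B measured by AlphaLISA bead assay after 16 h compound exposure of THP-1 cells; compounds (final up to 57.5 uM) added 1 h before LPS (250 ng/mL) and ATP (1.25 mM) stimulation; lower signal means less secretion.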
RORgamma inh: inhibitors of mouse ROR gamma transcriptional activity. P51450. Potency, µM (highest dose often 53.6 µM), without a hit: at the top dose activity change, negative = inhibition, hits mostly inhibitors. Drosophila S2 Gal4-RORgamma UAS-luciferase reporter, 20 h. 310,000 compounds, 5.4% hits. AID 2551; note: potency is the fitted concentration of half-maximal effect; nearly all actives have a fitted effect of over 60% in size
Target sequence (P51450 whole entry, looked up, the tested form may be a part): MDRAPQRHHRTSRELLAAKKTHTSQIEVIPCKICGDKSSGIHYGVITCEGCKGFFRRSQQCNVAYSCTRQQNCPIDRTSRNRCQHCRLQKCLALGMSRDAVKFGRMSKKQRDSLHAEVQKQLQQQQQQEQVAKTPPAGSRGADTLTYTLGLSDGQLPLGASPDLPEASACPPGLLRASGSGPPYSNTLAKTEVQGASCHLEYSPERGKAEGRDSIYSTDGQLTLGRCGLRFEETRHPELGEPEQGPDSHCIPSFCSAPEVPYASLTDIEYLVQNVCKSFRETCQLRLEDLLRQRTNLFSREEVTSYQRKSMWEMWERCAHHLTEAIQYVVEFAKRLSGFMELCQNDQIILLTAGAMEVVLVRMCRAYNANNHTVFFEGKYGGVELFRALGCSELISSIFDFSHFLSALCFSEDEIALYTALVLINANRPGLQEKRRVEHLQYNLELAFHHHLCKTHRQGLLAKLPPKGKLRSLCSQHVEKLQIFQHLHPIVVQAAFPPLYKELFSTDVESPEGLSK
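Luminescence from a UAS-regulated Photinus luciferase reporter in stably transfected Drosophila Schneider cells is measured; decreased signal marks ROR gamma inhibition. Fusion expression is induced by 700 uM copper sulfate for 20 hr.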
DT40 TDP1 CPT: growth inhibition of DT40 Tdp1-/-;hTDP1 cells with camptothecin (screen for TDP1 inhibitors); chicken DT40 Tdp1-/-;hTDP1 cells + 20 nM CPT, ATP luminescence, 48 h; Potency, µM (doses to about 46.2 µM), for inactives: at the highest dose activity change, negative = growth inhibition, actives largely listed as inhibitors; 420,000 compounds, 12% hits; AID 686979; note: potency is the fitted concentration of half-maximal effect; nearly all actives have a fitted effect of over 55% in size
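Cell growth measured by CellTiter-Glo luminescence after a minimum 48 h, 37 C compound exposure with 20 nM CPT in Tdp1-knockout DT40 cells stably expressing hTDP1, seeded 400/well; qHTS titration format.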
TDP1 cell noCPT: qHTS for Inhibitors of human tyrosyl-DNA phosphodiesterase 1 (TDP1): qHTS in cells in absence of CPT; 420,000 compounds, 15% hits; Potency, µM (doses to about 46.2 µM), without a hit: at the top dose activity change, negative = growth inhibition, usual class: inhibitors; AID 686978, 2013; DT40 Tdp1-/- hTDP1 cells, no CPT, ATP luminescence, 48 h; note: potency is the fitted concentration of half-maximal effect; nearly all actives have a fitted effect of over 55% in size
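Chicken DT40 Tdp1-/- cells stably complemented with human TDP1 were seeded at 400 cells/well with DMSO in place of 20 nM camptothecin. After compound pinning, cells grew at least 48 hr at 37 °C; viability read by CellTiter-Glo luminescence.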
An asterisk follows results filed as active; ? = inconclusive; . = no result shown; [ ] = dose if it differs, or a comment. Compounds with a hit are over-represented: about 18% of the library has one in this group of screens. Unless noted, calls come from the whole dose curve; as a rule, active = well fitted curve in the direction sought with a large enough effect; inconclusive = small, poorly fitted or top-dose-only effect, or another doubt; inactive = no such curve, though single readings can be large; an effect the other way counts as inactive or inconclusive. Unless noted, % is set by controls: 0 for no effect and ±100 for the full control effect.

SMILES	LDHA block	Gal4-VP16 FLuc	IL1B secr inh	RORgamma inh	DT40 TDP1 CPT	TDP1 cell noCPT
CC(=O)Nc1cccc(C(=O)NC2CCCc3c2cnn3-c2ccccc2F)c1 (stereo not given)	0.5	-0.5%	38.0	4.2%	-1.6%	-0.4%
COc1ccc(OC)c(/C=C2\S/C(=N/NC(=O)c3ccc4ccccc4c3)NC2=O)c1	-5.4	?	18.7	1.41µM*	4.8%	-6.5%
CCOc1cc(N)c(C#N)cc1OCC	41.2	.	.	.	.	.
O=C1c2ccccc2NC(c2cnc3ccccc3n2)N1O (stereo not given)	5.4	?	-5.8	10µM*	-17.4%	-23.2%
C/C(=N\NC(=O)c1cccc(N/N=C(\C)c2cc(O)ccc2O)c1)c1cc(O)ccc1O	-3.3	?	0.0	6.31µM*	11.6µM*	16.4µM*
COc1cccc(/C=N/NC(=O)CNC(=O)c2ccco2)c1O	3.2	20µM*	77.2	1.58µM*	6.51µM*	8.2µM*
CC(=O)c1c(C)oc2c(Cl)cc(NS(=O)(=O)c3ccc(Cl)cc3)cc12	2.2	.	.	.	.	.
Cn1c(=O)c2[nH]c(N3CCC(C(=O)O)CC3)nc2n(C)c1=O	-1.1	.	.	.	.	.
CSc1ccccc1C(=O)N1CCc2ccc(NC(=O)c3ccccn3)cc2C1	-4.3	.	16.9	.	13µM*	11.6µM*
COc1ccc(N(Cc2cccs2)C(=O)Cn2cnc3ccc(Cl)cc3c2=O)cc1	7.8	.	.	.	.	.
COc1ccc(NC(=O)C(=O)c2cn(CC(=O)N3CCCC3)c3ccccc23)cc1	2.1	21.8%	124.6	19.4%	0.411µM*	0.231µM*
COc1ccccc1/C=C/C=N/n1c(-c2ccc(Cl)cc2)n[nH]c1=S	-3.7	-9.6%	11.9	-27.7%	?	16.4µM*
COc1cccc(/C=N/NC(=O)C[n+]2ccccc2)c1O	19.5	7.3%	9.2	-32.6%	-2.6%	-9.5%
COc1ccc(C2C=C(c3ccc(C)cc3)Nc3c(C(=O)Nc4ccccc4)cnn32)cc1 (stereo not given)	-4.5	.	.	.	?	?
CC(C)(C)C(=O)/C(C#N)=C/c1ccc(OCc2ccc(Cl)cc2Cl)cc1	1.3	.	.	.	.	.
O=C(NCc1ccncc1)c1ccc(C2CCCCC2)cc1	5.5	.	.	.	.	.
C/C(=N/Nc1ccc([N+](=O)[O-])cc1)c1ccc(C)cc1C	-0.7	-56.3%	-80.8*	-3.4%	-102.3%	-102.3%
COc1ccc(CNC(=O)c2cnn(-c3ccc(OC)cc3)c2C2CCN(C(=O)OC(C)(C)C)CC2)cc1	7.7	.	.	.	?	?
CC(=O)CCC(=O)NC1CCCc2c1cnn2-c1ccc(C(C)(C)C)cc1 (stereo not given)	-0.4	?	48.8	?	?	?
COc1ccc(C(O)C(CN2CCOCC2)c2ccccc2)cc1 (stereo not given)	-11.1	-7.5%	-7.7	-14.3%	-21.4%	-10.0%
COc1ccc(C(=O)c2c(C(F)(F)F)oc3c2C(=O)c2ccccc2C3=O)cc1OC	25.3	?	?	39.3%	2.31µM*	5.8µM*
Cc1ccc(NC(=O)CCCn2c(=O)[nH]c3ccsc3c2=O)cc1	0.7	-0.8%	-1.2	1.0%	-2.9%	-10.1%
CC[C@]12c3[nH]c4ccccc4c3CCN1C(=O)C(CC(=O)NC/C=C(\C)CCC=C(C)C)C[C@@H]2C(=O)N1CCN(C(=O)C2CC2)CC1 (stereo not given in full)	4.7	.	?	.	20.6µM*	14.6µM*
Cc1ccc(C(=O)N/N=C/c2cc(C)n(-c3ccc(Br)cc3)c2C)cc1[N+](=O)[O-]	-0.6	1.41µM*	-20.0	0.398µM*	-12.9%	?
CCOC(=O)N1CCN(C(=O)c2nn(C)c3c2CSc2ccccc2-3)CC1	-13.0	3.6%	-17.0	-18.4%	?	16.4µM*
COc1cccc(N2CCN(C(=S)Nc3cccc(C)c3)CC2)c1	-14.7	-27.7%	14.4	7.08µM*	?	-15.6%
COc1cccc(S(=O)c2c(C)cc(C)cc2C)c1 (stereo not given)	5.7	.	.	.	.	.
CN(Cc1ccccc1F)Cc1cc(=O)oc2cc(O)c(Cl)cc12	-11.0	-5.8%	22.0	-44.9%	14.6µM*	16.4µM*
O=C(Cc1c(F)cccc1Cl)Nc1ccccc1C(=O)N1CCCCC1	-5.1	.	5.9	.	-6.6%	-20.1%
CSc1ccc(C(=O)N2CCc3ccc(NC(=O)c4ccccn4)cc3C2)cc1	4.8	-0.6%	0.0	?	?	?
